# Screening data: PubChem, National Center for Advancing Translational Sciences (NCATS)
# This is a sample that favours compounds with a hit; in the whole collection about 3.9% have one here.
# GPR32 ag = activates human resolvin D1 receptor GPR32; O75388; CHO-K1 GPR32 beta-arrestin PathHunter luminescence, 90 min; zero percent set by DMSO-only wells; activation, % at 76.9 µM; actives 2.5% (n = 48,000);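 active = activation of at least 60% and not above a set upper limit, about 1 call in 100 departs from these limits; inconclusive = activation of 40% to 60%, or above that upper limit; inactive = activation under 40%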; also: 0% is about no effect
# Target sequence (O75388 whole entry, looked up): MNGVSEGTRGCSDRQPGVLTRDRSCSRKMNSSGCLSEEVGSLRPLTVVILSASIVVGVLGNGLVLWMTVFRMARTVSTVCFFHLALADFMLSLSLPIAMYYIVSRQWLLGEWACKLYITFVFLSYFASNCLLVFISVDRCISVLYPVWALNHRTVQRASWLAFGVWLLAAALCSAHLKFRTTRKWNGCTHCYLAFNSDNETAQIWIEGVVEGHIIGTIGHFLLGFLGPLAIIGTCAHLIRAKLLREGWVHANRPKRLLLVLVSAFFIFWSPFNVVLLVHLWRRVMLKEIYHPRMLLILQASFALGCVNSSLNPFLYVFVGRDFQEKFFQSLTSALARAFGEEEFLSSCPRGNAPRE
#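 Beta-arrestin recruitment read-out: luminescence from complemented beta-Gal in CHO-K1 GPR32 PathHunter cells, measured 1 h after detection reagent at ambient temperature following 90 min compound exposure at 37 °C; DMSO served as basal (EC0) control.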
# HTT promoter inh = inhibitors of huntingtin promoter activity | AID 1508623 | actives 0.93% (n = 48,000) | HEK293 HTT promoter firefly luciferase reporter, 24 h | Potency, µM (doses to about 57.5 µM), for inactives: at the top dose activity change, negative = inhibition, hits mostly inhibitors; also: potency is read from the fitted curve at half-maximal effect; nearly all actives have a fitted effect of over 50% in size
#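 Firefly luciferase readout (Dual-Glo, 10 min RT) after 24 h, 37 °C compound exposure (final up to 57.5 uM) of HEK293 reporter cells cultured 24 h beforehand; PTC124 at 50 uM final as control inhibitor; activity scaled vehicle 0%, zero RLU -100%.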
# p53null 39C kill = p53 null cell cytotoxicity, nonpermissive temperature. Potency, µM (series often up to 46.1 µM), without a hit: top-dose activity, negative = cell killing, actives largely listed as cytotoxic. AID 904. H1299 p53-null (neo) cells, 39C, ATPlite viability, 24 h. actives 0.97% (n = 55,000);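 also: potency is read from the fitted curve at half-maximal effect; 0% = DMSO only and -100% = full killing by 100 µM tamoxifen; nearly all actives have a fitted effect of over 50% in size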
#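 ATP-luminescence viability readout (ATPlite, 20 min RT) after 24 hr compound treatment at 39C of H1299-neo or H1299-p53A138V cells; titration up to 46 uM; normalized to DMSO and 100 uM tamoxifen; Hill-fit AC50.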
# HTT-AS act = HTT-AS promoter activation; AID 1508624; HEK293 HTT-AS promoter firefly luciferase reporter, 24 h; response scale: percent change from vehicle, -100% = no light; actives 0.24% (n = 48,000); Potency, µM (top dose mostly 57.5 µM), for the others: at the top dose activity change, positive = activation, most hits filed as activators; also: potency is read from the fitted curve at half-maximal effect; nearly all actives have a fitted effect of over 55% in size
#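 Firefly luciferase signal from promoter-reporter HEK293 cells was scaled between vehicle (0%) and zero RLU (-100%). Compounds were tested at final concentrations of up to 57.5 uM over 24 h at 37 degrees C. PTC124 at 50 uM final served as control inhibitor.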
# p53null 32C kill = kills p53 null cells at the permissive temperature. H1299-neo p53 null cells, ATP luminescence, 24 h, 32C. Potency, µM (highest dose often 46.1 µM), for the others: at the highest dose activity change, negative = cytotoxicity, actives largely listed as cytotoxic. actives 0.62% (n = 55,000);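 also: potency is read from the fitted curve at half-maximal effect; 0% = DMSO only and -100% = full killing by 100 µM tamoxifen; nearly all actives have a fitted effect of over 55% in size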
#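 AC50 values derive from Hill modelling of qHTS concentration-response data (up to 46 uM) in H1299-neo cells. Cells were treated 24 h at 32C following overnight attachment at 37C; viability was read as cellular ATP.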
# * = called active by the depositor; ? = inconclusive; · = no result shown; [ ] = remark or other dose. Unless noted, calls follow the shape of the dose curve; as a rule, active = well fitted curve in the direction sought with a large enough effect; inconclusive = small, poorly fitted or top-dose-only effect, or another doubt; inactive = no such curve, though single readings can be large; an effect the other way counts as inactive or inconclusive.
SMILES,GPR32 ag,HTT promoter inh,p53null 39C kill,HTT-AS act,p53null 32C kill
O=C(Nc1nc2ccccc2s1)c1cccn(Cc2ccccc2)c1=O,-3,?,8%,-41%,?
CCn1nc(-c2ccccc2)nc2c(=O)n(C)c(=O)nc1-2,·,·,18%,·,3.5µM*
Cc1ccc(CN2C(=O)c3ccccc3Sc3ccc(C(=O)N4CCC5(CC4)OCCO5)cc32)cc1,-28,?,1%,-46%,-13%
Cc1cccc(-n2nc(C)c3c2NC(=O)CSC3c2ccccc2Cl)c1 (configuration not stated),63*,?,-1%,-34%,-6%
Cc1ccccc1Cn1cccc(C(=O)Nc2nc3ccccc3s2)c1=O,1,0.32µM*,14%,-82%,10µM*
ClC1=C(Cl)[C@]2(Cl)[C@@H]3[C@@H]4C[C@@H]([C@H]5O[C@@H]45)[C@@H]3[C@@]1(Cl)C2(Cl)Cl,113*,2%[116 µM],·,-14%[116 µM],·
C=C[C@@H]1CN2CCC1C[C@@H]2[C@@H](O)c1ccnc2ccccc12 (some centres not stated),·,?,·,-63%,·
CN1C(=O)c2ccccc2Sc2ccc(NC(=O)N3CCN(c4ccccc4)CC3)cc21,0,25µM*,54%,-62%,16%
CCOC(=O)Nc1ccc(NCc2ccc(F)cc2)cc1N,·,-8%,·,-29%,·
C=C[C@@H]1CN2CCC1C[C@H]2[C@H](O)c1ccnc2ccccc12 (some centres not stated),·,-18%,·,-20%,·
CCOC(=O)c1ccc(NC(=O)c2cccn(Cc3ccccc3F)c2=O)cc1,34,1.4µM*,4%,-49%,6%
C[C@](O)(COc1ccc(C#N)cc1)C(=O)Nc1ccc(C#N)c(C(F)(F)F)c1,·,?,·,-33%,·
